Activity calls are given as the source filed them.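 How the source made its calls, unless noted: active means inhibition at or above 50% at 10 µM; inactive means inhibition below 50%.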

Experiment [1] in a line: inhibitors of TNFa-induced NFkB p65 translocation, primary screen, imaging, HUVEC, MLSMR starter and 10KST1 sets (AID 438;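 active means inhibition above 20% together with a positive visual image hit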;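 further: compound added about 3h40 before a 20 min TNFalpha stimulation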;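 on inhibition: signal is the nuclear over cytoplasmic p65 intensity ratio per well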). The settings on record: HUVEC TNFa-induced p65 nuclear translocation; cell count: measured here: nuclei count (cytotoxicity indicator), at 2.08 µM; inhibition: at 2 µM, stronger effect = higher value, 0% TNFa-plus-vehicle, 100% no-TNFa wells.
Experiment [2] in a line: reduction of polyQ htt aggregates in cells – imaging, exon1htt(103Q)mCFP cells, high-content imaging, primary screen (AID 483;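 active means visual image review flags a hit and inhibition of aggregation exceeds 20%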;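 further: compound exposure lasted 3 days before fixation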;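 on nuclei count: percent of the per-plate median nuclei count of sample wells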). Particulars: exon1htt(103Q)mCFP cell line, aggregate imaging, at 2 µM; inhibition of aggregation: stronger effect = higher value; nuclei count: measured here: cell count, toxicity.
Experiment [3] in a line: endothelial E-selectin expression blockers – imaging, HUVEC, immunofluorescence, MLSMR starter and 10KST1 sets, primary screen (AID 487;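 active means visually confirmed hit in the image check and inhibition above 20%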;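 on inhibition: signal is fraction of cell area covered by stained E-selectin grains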;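 on nuclei count: 100% = median nuclei count of all wells on the same plate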). The settings on record: HUVEC TNFalpha-induced E-selectin immunofluorescence imaging, at 2 µM; inhibition: stronger effect = higher value; nuclei count: measured here: cell number, toxicity.
The target in experiment [4] is Voltage-gated potassium channel subunit beta-2 (Rattus norvegicus) (UniProt P62483). The experiment can be described thus: inhibitors of rat Kvbeta2 reductase activity – biochemical, NADPH fluorescence, primary screen (AID 622;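 active means fluorescence slope higher than the sample average by over 3 SD, cut at about -0.22 in these data, passing the limit was not always enough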;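 further: slope of raw intensity against log time taken from 70 to 1610 s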). Particulars: recombinant KvBeta, 4-cyanobenzaldehyde reduction, at 10 µM, stronger effect = higher value.
Chain of Voltage-gated potassium channel subunit beta-2 (Rattus norvegicus) (P62483 whole entry, looked up): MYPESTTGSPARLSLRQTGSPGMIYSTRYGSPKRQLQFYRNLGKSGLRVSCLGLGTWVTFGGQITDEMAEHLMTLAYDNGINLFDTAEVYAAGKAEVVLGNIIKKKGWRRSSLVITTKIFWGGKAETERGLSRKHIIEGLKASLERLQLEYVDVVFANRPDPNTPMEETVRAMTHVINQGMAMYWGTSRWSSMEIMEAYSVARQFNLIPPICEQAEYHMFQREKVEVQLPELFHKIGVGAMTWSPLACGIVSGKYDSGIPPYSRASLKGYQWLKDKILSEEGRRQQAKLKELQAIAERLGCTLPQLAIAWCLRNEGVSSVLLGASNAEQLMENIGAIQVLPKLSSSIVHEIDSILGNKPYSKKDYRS
Experiment [5] shares this target. The experiment can be described thus: enhancers of rat Kvbeta2 NADPH turnover – biochemical, NADPH fluorescence, primary screen (AID 623;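 active means NADPH fluorescence slope more negative than the mean of all samples by about 3 SD, 99.7% confidence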;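 further: fluorescence intensity change per second fitted from 20 to 320 s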). Particulars: Recombinant KvBeta, NADPH fluorescence decrease slope, 10 min; at 10 µM; stronger effect = lower value.
Experiment [6] concerns the target Alpha-2C adrenergic receptor (Homo sapiens) (UniProt P18825). The experiment is described as follows: compounds altering alpha2C-coupled GIRK flux – cell-based, HEK293 alpha2C/GIRK1/2, thallium flux, primary screen (AID 624;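 active means fluorescence slope after compound addition differing from the mean of all screened samples at 99.7% confidence, in either direction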;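 further: slope of fluorescence ratio to pre-addition baseline per second over 15 to 24 s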). The settings on record: thallium flux BTC fluorescence, at 10 µM, actives lie on both sides.
Experiment [7] in a line: blockers of RIG-like receptor reporter activation – cell-based, Sendai virus stimulus, luciferase, 10K MLSCN set, TLR/RLR signaling modifier project, primary screen (AID 602276).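 Further: firefly luciferase from ISG56 promoter only with Renilla not read in this screen; 0% = Sendai virus plus DMSO and 100% = medium plus DMSO without virus.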 The settings on record: HEK293 RL24 IRF3 luciferase reporter, at 10 µM, stronger effect = higher value. (In general: Reporter assays use an easily measured gene product as a stand-in for the process of interest.)

A short description of experiment [8]: TLR3 IRF3 reporter activation blockers – cell-based, poly I:C stimulus, luciferase, 10K MLSCN set, primary screen (AID 602277;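 active means inhibition of the reporter signal at or above 50%; inactive means inhibition below 50%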). Particulars: HEK293-TLR3 RL24 IRF3 luciferase reporter, at 10 µM, stronger effect = higher value.

Chain of Alpha-2C adrenergic receptor (Homo sapiens) (P18825 whole entry, looked up): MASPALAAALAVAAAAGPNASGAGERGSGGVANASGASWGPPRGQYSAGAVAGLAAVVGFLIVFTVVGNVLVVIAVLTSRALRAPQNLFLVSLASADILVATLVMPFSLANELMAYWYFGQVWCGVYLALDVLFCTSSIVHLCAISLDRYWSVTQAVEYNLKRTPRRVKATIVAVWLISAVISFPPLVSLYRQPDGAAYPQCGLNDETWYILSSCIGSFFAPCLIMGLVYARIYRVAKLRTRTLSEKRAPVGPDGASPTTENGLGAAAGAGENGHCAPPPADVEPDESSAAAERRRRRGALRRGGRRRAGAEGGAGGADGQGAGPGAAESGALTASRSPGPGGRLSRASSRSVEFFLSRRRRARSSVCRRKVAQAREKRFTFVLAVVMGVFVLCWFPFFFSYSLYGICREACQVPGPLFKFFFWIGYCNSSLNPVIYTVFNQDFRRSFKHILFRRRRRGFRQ

The term inhibition denotes the change of the read-out against control, counted positive when it falls. For `CCOCCc1nnc(NC(=O)c2ccc(OC)c(OC)c2)s1`, the cell count in experiment [1] was determined as 578. The inhibition in experiment [1] was 9.1% (inactive); in experiment [3], -94.6% (inactive); in experiment [7] it was 14.1% (inactive); in experiment [8], 20% (inactive). Also, the inhibition of aggregation in experiment [2] is -18.6% (inactive). Besides, the nuclei count in experiment [2] came to 97.6%; in experiment [3], 154%. In addition, the fluorescence slope in experiment [4] was -0.515 (inactive). The NADPH fluorescence slope in experiment [5] is -4.8e-05 (inactive). In addition, the slope in experiment [6] was 0.00549 (inactive).

Regarding `CC(C)C(=O)Nc1ccc(C(=O)NCc2cccnc2)cc1`, the cell count in experiment [1] came to 393. Besides, the inhibition is 9.4% (inactive) in experiment [1], -115% (inactive) in experiment [3], -10.7% (inactive) in experiment [7] and -31.6% (inactive) in experiment [8]. In addition, in experiment [2], the inhibition of aggregation was 10% (inactive). In addition, the values for the nuclei count in experiment [2] and in experiment [3] were 102% and 109%, respectively. The fluorescence slope in experiment [4] was -0.598 (inactive). Also, the NADPH fluorescence slope in experiment [5] was 1.1e-05 (inactive). The slope in experiment [6] was 0.00588 (inactive).

Consider `CCCCN(Cc1cc2cc(OC)ccc2[nH]c1=O)C(=O)c1ccccn1`, for which the cell count in experiment [1] was determined as 339. For the same molecule, the inhibition in experiment [1] was -17.9% (inactive); in experiment [3], -11.8% (inactive); in experiment [7], -4.21% (inactive); in experiment [8], 98.1% (active). For the same molecule, the inhibition of aggregation in experiment [2] is -18.3% (inactive). Besides, the nuclei count amounted to 101% in experiment [2] and 89.4% in experiment [3]. Further, the fluorescence slope in experiment [4] is -0.332 (inactive). Further, in experiment [5], the NADPH fluorescence slope was -6.3e-05 (inactive). Besides, the slope in experiment [6] was 0.00511 (inactive).

In the case of `CCOc1ccccc1N(C(=O)Cn1nnnc1-c1ccc(C)o1)C(CC)C(=O)NC(C)(C)C` (centres undefined), the cell count in experiment [1] came to 663. The inhibition in experiment [1] is 1.6% (inactive); in experiment [3] it was -61.8% (inactive); in experiment [7] it was -5.79% (inactive); in experiment [8], 11.2% (inactive). The inhibition of aggregation in experiment [2] was -4.4% (inactive). In addition, the values for the nuclei count in experiment [2] and in experiment [3] were 111% and 89.5%, respectively. In experiment [4], the fluorescence slope is -0.531 (inactive). In experiment [5], the NADPH fluorescence slope is -6.1e-06 (inactive). Further, the slope in experiment [6] was 0.00561 (inactive).

As to `Oc1cc(NCc2cccnc2)ccc1-c1nc2ccccc2o1`, the cell count in experiment [1] came to 378. Also, the inhibition was 6.8% (inactive) in experiment [1], -28.5% (inactive) in experiment [3], -31.3% (inactive) in experiment [7] and -152% (inactive) in experiment [8]. In experiment [2], the inhibition of aggregation was -7.8% (inactive). Besides, the results for the nuclei count in experiment [2] and in experiment [3] were 119% and 123%, respectively. Further, the fluorescence slope in experiment [4] was -0.46 (inactive). Further, the NADPH fluorescence slope in experiment [5] is 8.7e-06 (inactive). In addition, in experiment [6], the slope is 0.00562 (inactive).

With `COc1ccc(S(=O)(=O)N2CCC(C(=O)NCc3ccco3)CC2)cc1`, the cell count in experiment [1] was determined as 245. The inhibition in experiment [1] was -0.2% (inactive); in experiment [3], -290% (inactive); in experiment [7], 7.79% (inactive); in experiment [8] it was 9.56% (inactive). Further, the inhibition of aggregation in experiment [2] is 1.8% (inactive). For the same molecule, the nuclei count in experiment [2] was found to be 99.6%; in experiment [3] it was 114%. For the same molecule, in experiment [4], the fluorescence slope was -0.418 (inactive). Besides, in experiment [5], the NADPH fluorescence slope is -2.7e-05 (inactive). Moreover, the slope in experiment [6] is 0.00415 (inactive).

`O=C(CN(Cc1ccc2c(c1)OCO2)C(=O)CNS(=O)(=O)c1ccccc1)NCc1ccco1`: the cell count in experiment [1] amounted to 869. The inhibition in experiment [1] was 9% (inactive); in experiment [3], -3.6% (inactive); in experiment [7] it was 15.7% (inactive); in experiment [8], 36.2% (inactive). The inhibition of aggregation in experiment [2] is -9.2% (inactive). The nuclei count stood at 108% in experiment [2] and 98.7% in experiment [3]. Also, the fluorescence slope in experiment [4] was -0.356 (inactive). Also, the NADPH fluorescence slope in experiment [5] is 8e-07 (inactive). Also, in experiment [6], the slope is 0.00553 (inactive).

As for `CC(=O)c1ccccc1NS(=O)(=O)c1c(C)nn(-c2ccccc2)c1C`, the cell count in experiment [1] was found to be 580. The inhibition in experiment [1] was -2.4% (inactive); in experiment [3] it was -74.1% (inactive); in experiment [7] it was -4.38% (inactive); in experiment [8], 98.9% (active). Moreover, the inhibition of aggregation in experiment [2] is 2.3% (inactive). Also, the nuclei count worked out at 113% in experiment [2] and 92.7% in experiment [3]. Moreover, the fluorescence slope in experiment [4] is -0.308 (inactive). Further, in experiment [5], the NADPH fluorescence slope is -5e-05 (inactive). In addition, the slope in experiment [6] was 0.00448 (inactive).

Consider `COc1cc(C(=O)NCCc2ccc3c(c2)OCCO3)ccc1OCC(=O)N1CCOCC1`, for which, in experiment [1], the cell count worked out at 632. Moreover, the inhibition is 2.4% (inactive) in experiment [1], -76.6% (inactive) in experiment [3], 14.7% (inactive) in experiment [7] and 15.3% (inactive) in experiment [8]. Moreover, the inhibition of aggregation in experiment [2] is 11.3% (inactive). Also, the nuclei count in experiment [2] stood at 87.3%; in experiment [3], 96.6%. The fluorescence slope in experiment [4] was -0.298 (inactive). In addition, in experiment [5], the NADPH fluorescence slope was -5.4e-05 (inactive). Besides, the slope in experiment [6] was 0.00507 (inactive).

`O=C(NCCc1ccccn1)c1ccc(COc2ccccc2)o1`: the cell count in experiment [1] turned out to be 450. Moreover, the inhibition is -26.3% (inactive) in experiment [1], -39.9% (inactive) in experiment [3], 3.41% (inactive) in experiment [7] and -2.41% (inactive) in experiment [8]. For the same molecule, in experiment [2], the inhibition of aggregation is 8.3% (inactive). Also, the nuclei count in experiment [2] was 93.3%; in experiment [3], 156%. Moreover, the fluorescence slope in experiment [4] was -0.449 (inactive). Besides, in experiment [5], the NADPH fluorescence slope is -4.6e-05 (inactive). The slope in experiment [6] was 0.00624 (inactive).

In the case of `CCNc1nc(N2CCOCC2)nc(N(c2ccccc2)c2ccccc2)n1`, in experiment [1], the cell count came to 324. For the same molecule, the inhibition is 8.2% (inactive) in experiment [1], -3.9% (inactive) in experiment [3], 9.87% (inactive) in experiment [7] and 28.5% (inactive) in experiment [8]. Besides, the inhibition of aggregation in experiment [2] is -29.1% (inactive). The nuclei count in experiment [2] was 93.3%; in experiment [3], 101%. The fluorescence slope in experiment [4] was -0.388 (inactive). For the same molecule, the NADPH fluorescence slope in experiment [5] was -5.9e-05 (inactive). Moreover, the slope in experiment [6] is 0.00355 (inactive).

On to `Cc1ccc(C(C(=O)NC(C)(C)C)N(C(=O)c2csnn2)c2cccc(F)c2)o1` (centres undefined), for which, in experiment [1], the cell count is 357. The inhibition is 4.3% (inactive) in experiment [1], -33.5% (inactive) in experiment [3], 8.19% (inactive) in experiment [7] and 20.7% (inactive) in experiment [8]. Moreover, the inhibition of aggregation in experiment [2] was 7.8% (inactive). In addition, the values for the nuclei count in experiment [2] and in experiment [3] were 93.7% and 81.8%, respectively. Besides, the fluorescence slope in experiment [4] is -0.492 (inactive). Further, the NADPH fluorescence slope in experiment [5] was 8.2e-06 (inactive). For the same molecule, the slope in experiment [6] was 0.00622 (inactive).

`CC1CCc2nn(CC(=O)NCCCN3CCOCC3)cc2C1` (centres undefined): in experiment [1], the cell count was 608. The inhibition in experiment [1] is 10.3% (inactive); in experiment [3] it was 28.4% (inactive); in experiment [7] it was 8.95% (inactive); in experiment [8], 36.3% (inactive). Also, in experiment [2], the inhibition of aggregation was -17.8% (inactive). The nuclei count in experiment [2] worked out at 125%; in experiment [3] it was 107%. Also, the fluorescence slope in experiment [4] was -0.578 (inactive). The NADPH fluorescence slope in experiment [5] is -1.9e-05 (inactive). For the same molecule, the slope in experiment [6] is 0.0058 (inactive).

As for `Cc1cc(C)n(-c2cc(N3CCOCC3)nc(-c3ccccc3)n2)n1`, the cell count in experiment [1] is 323. Moreover, the inhibition in experiment [1] is -14% (inactive); in experiment [3], -59.2% (inactive); in experiment [7], 6.61% (inactive); in experiment [8] it was 12.6% (inactive). For the same molecule, the inhibition of aggregation in experiment [2] was -20.5% (inactive). The nuclei count in experiment [2] worked out at 105%; in experiment [3], 114%. The fluorescence slope in experiment [4] was -0.385 (inactive). Further, the NADPH fluorescence slope in experiment [5] is -1.3e-05 (inactive). Besides, the slope in experiment [6] was 0.00416 (inactive).

The values are drawn from PubChem BioAssay.
